This note sets out measurements from PubChem BioAssay (NCI).

Compounds without any hit were thinned out: in the full panel of roughly 83,000, 20% have a hit.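 Step 1: grow cells in 96-well plates. Step 2: add test compound at a single concentration. Step 3: incubate 48 h. Step 4: record percent growth.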 Calls of active or inactive are those of the source.

The subject of the test is A498 renal. Briefly: NCI-60 one-dose screen, 48 h (100 = growth as untreated, 0 = no growth, -100 = all killed). Particulars: 10 µM unless noted. How it is done: Growth inhibition of the A498 human tumor cell line is measured as a screen for anti-cancer activity. Cells are grown in 96 well plates and exposed to the test compound for 48 hours. Compounds are tested at a single concentration, which is 10^-5 M for most compounds. The reported endpoint is percent growth (GI% or GIPRCNT), where numbers from 0 - 100% represent growth inhibition, and numbers from -100% - 0 represent cell death. For example, a value of 40 represents 60% growth inhibition. A value of 0 means no net growth occurred over the course of the experiment. A value of -40 indicates 40% of cells at the beginning of the experiment died by the end of the experiment. A value of -100 means all cells are dead at the end of the experiment.
NCI-60 Human Tumor Cell Lines Screen was performed using the standard one-dose NCI protocol, which is described in more detail at https://dtp.cancer.gov/discovery_development/nci-60/default.htm.
Compounds with GIPRCNT values below 10 were considered active. Activity score was based on GIPRCNT using the following formula: […]
Score is 0 for GIPRCNT values of 100 or above, 50 for GIPRCNT values of 0, and 100 for GIPRCNT values of -100.
Turning to `COC(=O)Nc1nc2ccc(S(=O)c3ccccc3)cc2[nH]1` (stereo not given), the growth was 56.6% (inactive). To `CN(C)CCNC(=O)c1cc2c3cc(Cl)ccc3[nH]c2c2ncccc12` belongs 26.7% (inactive); to `C#COc1cccc(Nc2c(C#N)cnc3ncc(NC(=O)CCl)cc23)c1`, 56.7% [6.25 µM] (inactive); to `COc1cc(C2c3cc(OC(C)=O)c(OC)cc3CC3C(=O)OCC32)ccc1OC(C)=O` (stereo not given), 180% (inactive). `COc1c(B(O)O)cccc1-c1cc(C)c2c(ccc3[nH]ncc32)n1`: the growth was 8.91% (active). The value for `O=C(Nc1cccc(Cl)c1)Nc1cccc(Cn2c(=O)[nH]c3ccc(Oc4ncccn4)cc3c2=O)c1` was 48.7% (inactive); that for `CC/C(=C(/c1ccc(Cl)cc1)c1ccc(OCCN2CCCCC2)cc1)c1ccc(OC)cc1` was 118% (inactive). The value for `O=C(Nc1ccc(Oc2cccc(Cl)c2)c(Cl)c1)c1cnccn1` was 50.2% (inactive); that for `N#Cc1c(-c2ccc(Cl)cc2)nc(NN2C(=O)c3ccccc3C2=O)nc1N1CCOCC1` was 94.7% (inactive). `CC(=O)Oc1ccc(C)cc1C`: the growth was 87.4% (inactive).

Take `CC(C)(Sc1cc(C(C)(C)C)c(O)c(C(C)(C)C)c1)Sc1cc(C(C)(C)C)c(OC(=O)CCCC(=O)O)c(C(C)(C)C)c1`: the growth was 60.2% (inactive). For the molecule `COC(CC(F)F)c1cn(S(=O)(=O)c2ccc(C)cc2)c2ccccc12` (stereo not given), the growth is 42.3% (inactive). To `CN(C)CC(C)(C)C(=O)/C=C/c1ccccc1` belongs -14.7% [25 µM] (active). To `Cc1cccc(/C=C2\CN(C(=O)OC(C)(C)C)C/C(=C\c3cccc(C)c3)C2=O)c1` belongs 93.9% (inactive); to `CCCCCCC12CCC(=O)N1CCc1cncn12` (stereo not given), 99.2% (inactive). The value for `CCCCCCCCCCC(CN(CC)CC)C(O)c1ccccc1` (stereo not given) was 56.4% (inactive); that for `N#Cc1c(-c2ccccc2)[nH]c2ncc(-c3ccccc3)n2c1=O` was 102% (inactive); that for `COc1cc(-c2csc(NC(=O)c3ccc(N4CCOCC4)c(C(F)(F)F)c3)n2)cc(OC)c1OC` was 56.7% (inactive). Take `C=CCn1c(C)nc2ccc(Nc3nc(Nc4ccc5nc(C)n(CC=C)c5c4)c4ccccc4n3)cc21`: the growth is 99.5% (inactive). The value for `CCOC(=O)n1ccn(C)c1=S` was 115% (inactive); that for `O=[N+]([O-])c1cccc(-c2nc3cc4nc5ccccc5[nH]c4cc3n2)c1` was 92.1% (inactive); that for `CC1(C)CC(=O)C2=C(C1)N(c1ccc(OC(F)(F)F)cc1)C(N)=C(C#N)C2c1ccc(Br)cc1F` (stereo not given) was 31.4% (inactive). Consider `NC(=O)c1c(NC(=O)c2ccc3ccccc3c2)sc2c1CCC(=O)C2`, for which the growth is 95.2% (inactive). To `COc1ccc2c(c1OC)CO[C@@H]2[C@H]1c2c(cc3c(c2OC)OCO3)CCN1S(=O)(=O)c1cn(C)cn1` belongs -21.3% (active); to `CCOc1ccc(NC(=O)CSc2oc(-c3ccccc3)nc2S(=O)(=O)c2ccc(C)cc2)cc1`, 86.2% (inactive); to `CC1CCN(CCOc2ccc(CNc3ccc4nc(CCC5CCCCC5)[nH]c4c3)cc2)CC1`, 2.94% (active). The value for `O=C(c1ccccc1)c1ccc(C2CCCCC2)cc1` was 77.9% (inactive); that for `O=C(O)CCCN1C(=O)/C(=C/c2cn(-c3ccccc3)nc2-c2ccc([N+](=O)[O-])cc2)SC1=S` was 88.2% (inactive).

On to `O=C1/C(=C\c2ccc3nccnc3c2)SC(=S)N1CCc1ccc(O)cc1`, for which the growth is 83.1% (inactive).

With `COCCOc1cc2ncnc(N3CCN(c4ncc(S(=O)(=O)N5CCCCC5)cn4)CC3)c2cc1OCCOC`, the growth is 92.1% (inactive). The value for `NC(=O)c1cc(I)ccc1NC(=O)/C=C/c1ccccc1` was -14.9% (active); that for `CCCOC(=O)Nc1nc2ccc(SCC(C)C)cc2s1` was 40.8% (inactive). To `COC(=O)/C=C1/SC(=Nc2cccc(OC)c2)N(CCc2c[nH]c3ccc(O)cc23)C1=O` belongs 64.9% (inactive). To `CCSc1nc2scc(C)c2c(=O)[nH]1` belongs 89.7% (inactive); to `Cn1c(I)c(C#CCO[Si](C)(C)C(C)(C)C)c(=O)[nH]c1=O`, 94.5% (inactive). Turning to `COc1ccc(-c2nc3cc(C(=O)NCc4ccccc4)ccc3n2C2CCCCC2)cc1`, the growth is 82.4% (inactive).

For the molecule `NC(N)=NCCCCCNc1noc(Cc2c[nH]c3cc(Br)ccc23)n1`, the growth is 94% (inactive). For the molecule `Cn1cc(-c2csc(-c3c[nH]c4ccccc34)n2)c2cnccc21`, the growth is 77.1% (inactive). The value for `OCCn1cc(-c2nc(-c3c[nH]c4ncccc34)cs2)c2ccccc21` was 34.7% (inactive); that for `Nc1n[nH]c2cccc(C#Cc3cccc(NC(=O)c4cc(F)cc(C(F)(F)F)c4)c3)c12` was 57.1% (inactive).
